Holding throughout (test): DAPPL (digital affinity profiling via proximity ligation, sequencing); 10 mM Tris-HCl pH 7.5, 50 mM NaCl, 1 mM DTT, 4% glycerol, room temperature, 30 min; GST-TFs on glutathione beads, 16-mer random dsDNA library, 0.1% formaldehyde crosslink after washing; high values mean tight binding
What all share (settings): protein: recombinant; tags: N-terminal GST; dsDNA, one strand shown

Assay [1] concerns the target T1, ELK1 (Homo sapiens, UniProt P19419 1-428).
T1 sequence: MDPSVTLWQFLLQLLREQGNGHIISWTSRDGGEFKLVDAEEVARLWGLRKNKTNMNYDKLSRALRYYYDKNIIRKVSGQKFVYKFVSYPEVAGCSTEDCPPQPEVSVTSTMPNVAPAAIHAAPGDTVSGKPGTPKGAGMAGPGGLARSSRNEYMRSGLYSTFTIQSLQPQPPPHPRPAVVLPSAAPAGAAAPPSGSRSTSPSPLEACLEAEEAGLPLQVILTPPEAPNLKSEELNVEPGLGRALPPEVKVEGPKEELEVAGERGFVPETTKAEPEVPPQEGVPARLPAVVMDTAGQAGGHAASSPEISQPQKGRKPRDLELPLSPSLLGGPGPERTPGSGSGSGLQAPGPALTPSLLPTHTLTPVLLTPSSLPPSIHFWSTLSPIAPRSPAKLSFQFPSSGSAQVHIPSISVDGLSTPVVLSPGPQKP
Put shortly:
(§1)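 Each value of binding signal is a hexamer's read frequency for a factor divided by the same hexamer's frequency in the tag-only sample. Barcoded, bead-captured GST fusions of human transcription factors made in yeast were pooled with that sample and incubated with 200 nmole of a random double-stranded 16-mer DNA library in Tris/NaCl/DTT/glycerol buffer at room temperature for 30 min. Washing, 0.1% formaldehyde crosslinking, proximity ligation, PCR and Illumina NextSeq500 sequencing followed.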

For assay [2], the target named is T2, ERG (Homo sapiens, UniProt P11308 1-479).
T2 sequence: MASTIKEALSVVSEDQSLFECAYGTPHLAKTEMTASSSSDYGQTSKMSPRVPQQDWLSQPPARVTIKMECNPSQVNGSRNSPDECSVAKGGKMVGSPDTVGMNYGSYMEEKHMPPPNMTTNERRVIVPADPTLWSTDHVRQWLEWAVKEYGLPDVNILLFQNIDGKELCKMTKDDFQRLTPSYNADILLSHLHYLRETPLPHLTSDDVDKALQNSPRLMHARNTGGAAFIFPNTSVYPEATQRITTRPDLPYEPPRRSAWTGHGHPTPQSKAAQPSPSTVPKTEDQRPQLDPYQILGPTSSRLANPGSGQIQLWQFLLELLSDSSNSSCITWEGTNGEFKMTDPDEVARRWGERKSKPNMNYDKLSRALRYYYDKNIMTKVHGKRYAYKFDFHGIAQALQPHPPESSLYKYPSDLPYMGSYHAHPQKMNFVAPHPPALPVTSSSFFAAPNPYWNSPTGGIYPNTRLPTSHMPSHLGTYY
In a few lines: as §1

In assay [3] the target is ELF1 (Homo sapiens, UniProt P32519 1-619). In a few lines:
as §1

Assay [4] deals with T3, EHF (Homo sapiens, UniProt Q9NZC4 1-300).
T3 sequence: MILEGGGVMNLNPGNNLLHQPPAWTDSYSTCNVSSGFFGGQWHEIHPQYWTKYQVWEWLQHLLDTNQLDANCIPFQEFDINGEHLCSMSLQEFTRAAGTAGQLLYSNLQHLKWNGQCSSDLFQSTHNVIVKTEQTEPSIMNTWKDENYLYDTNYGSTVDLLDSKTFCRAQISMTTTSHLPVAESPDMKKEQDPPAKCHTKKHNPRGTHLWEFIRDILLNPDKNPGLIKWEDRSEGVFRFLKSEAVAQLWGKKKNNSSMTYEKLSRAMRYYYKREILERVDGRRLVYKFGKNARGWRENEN
In a few lines: as §1

Assay [5] concerns the target SPI1 (Homo sapiens, UniProt P17947 1-270). Put shortly: as §1
The target in assay [6] is SPIB (Homo sapiens, UniProt Q01892 1-262). Put shortly:
as §1

In assay [7] the target is ETV5 (Homo sapiens, UniProt P41161 1-510). Put shortly: as §1
Assay [8] has as its target T4, SPIC (Homo sapiens, UniProt Q8N5J4 1-248).
T4 sequence: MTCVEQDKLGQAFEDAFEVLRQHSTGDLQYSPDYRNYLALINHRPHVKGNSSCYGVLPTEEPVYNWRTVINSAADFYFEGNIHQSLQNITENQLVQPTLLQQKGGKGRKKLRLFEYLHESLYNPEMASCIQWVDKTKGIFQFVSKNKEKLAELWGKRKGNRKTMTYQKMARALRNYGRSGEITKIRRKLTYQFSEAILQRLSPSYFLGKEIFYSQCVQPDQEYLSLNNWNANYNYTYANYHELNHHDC
Put shortly:
as §1

Assay [9] addresses T5, ELK4 (Homo sapiens, UniProt P28324-2 1-405).
T5 sequence: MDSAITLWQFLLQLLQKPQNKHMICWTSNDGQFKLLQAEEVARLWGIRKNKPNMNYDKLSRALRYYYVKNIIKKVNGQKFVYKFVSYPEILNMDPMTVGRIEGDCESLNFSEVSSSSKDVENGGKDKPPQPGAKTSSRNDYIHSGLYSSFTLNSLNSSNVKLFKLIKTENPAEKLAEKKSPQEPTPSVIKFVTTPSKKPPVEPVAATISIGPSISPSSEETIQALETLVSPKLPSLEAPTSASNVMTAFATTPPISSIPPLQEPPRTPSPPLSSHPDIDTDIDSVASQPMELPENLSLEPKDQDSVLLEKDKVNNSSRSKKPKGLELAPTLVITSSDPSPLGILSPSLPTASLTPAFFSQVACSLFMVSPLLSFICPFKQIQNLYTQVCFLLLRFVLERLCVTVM
In a few lines: as §1

Assay [10] has as its target T6, ELF3 (Homo sapiens, UniProt P78545 1-371).
T6 sequence: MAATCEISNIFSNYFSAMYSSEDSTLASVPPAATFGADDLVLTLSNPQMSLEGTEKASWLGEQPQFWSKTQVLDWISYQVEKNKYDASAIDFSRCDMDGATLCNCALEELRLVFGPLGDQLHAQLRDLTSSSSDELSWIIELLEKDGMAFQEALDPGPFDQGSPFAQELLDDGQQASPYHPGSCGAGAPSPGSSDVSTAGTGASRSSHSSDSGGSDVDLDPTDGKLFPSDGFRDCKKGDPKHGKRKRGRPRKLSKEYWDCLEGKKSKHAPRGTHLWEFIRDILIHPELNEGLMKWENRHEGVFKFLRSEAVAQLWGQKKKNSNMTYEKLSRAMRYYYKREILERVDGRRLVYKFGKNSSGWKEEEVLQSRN
In a few lines:
as §1

In assay [11] the target is ETV1 (Homo sapiens, UniProt P50549 1-477). In a few lines: as §1
Assay [12] addresses T7, ERF (Homo sapiens, UniProt P50548 1-548).
T7 sequence: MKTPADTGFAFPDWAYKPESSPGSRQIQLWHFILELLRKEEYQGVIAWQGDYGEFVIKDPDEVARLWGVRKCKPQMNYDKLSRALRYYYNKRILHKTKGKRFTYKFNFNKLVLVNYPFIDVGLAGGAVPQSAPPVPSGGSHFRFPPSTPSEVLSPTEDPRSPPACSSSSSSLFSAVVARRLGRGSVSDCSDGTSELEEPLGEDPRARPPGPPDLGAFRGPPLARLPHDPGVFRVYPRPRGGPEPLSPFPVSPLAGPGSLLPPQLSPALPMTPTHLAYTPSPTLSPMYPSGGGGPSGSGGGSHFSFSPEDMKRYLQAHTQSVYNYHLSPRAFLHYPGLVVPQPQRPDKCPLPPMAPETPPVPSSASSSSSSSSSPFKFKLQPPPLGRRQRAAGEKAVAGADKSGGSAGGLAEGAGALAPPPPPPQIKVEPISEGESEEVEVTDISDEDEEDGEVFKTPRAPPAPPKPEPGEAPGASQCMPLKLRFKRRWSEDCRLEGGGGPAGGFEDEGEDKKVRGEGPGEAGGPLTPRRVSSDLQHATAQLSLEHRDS
Put shortly:
as §1

Assay [13] concerns the target T8, ETV3L (Homo sapiens, UniProt Q6ZN32 1-361).
T8 sequence: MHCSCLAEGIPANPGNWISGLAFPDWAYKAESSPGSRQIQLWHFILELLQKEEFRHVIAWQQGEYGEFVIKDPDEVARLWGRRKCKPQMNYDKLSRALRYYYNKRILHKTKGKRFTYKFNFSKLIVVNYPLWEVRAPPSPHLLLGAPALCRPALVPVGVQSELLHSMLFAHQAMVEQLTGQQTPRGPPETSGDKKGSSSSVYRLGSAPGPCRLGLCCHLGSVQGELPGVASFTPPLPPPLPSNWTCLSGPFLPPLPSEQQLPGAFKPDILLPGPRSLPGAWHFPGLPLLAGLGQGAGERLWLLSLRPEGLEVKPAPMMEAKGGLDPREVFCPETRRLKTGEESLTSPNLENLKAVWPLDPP
In a few lines:
as §1

Assay [14] addresses T9, ETS2 (Homo sapiens, UniProt P15036 1-469).
T9 sequence: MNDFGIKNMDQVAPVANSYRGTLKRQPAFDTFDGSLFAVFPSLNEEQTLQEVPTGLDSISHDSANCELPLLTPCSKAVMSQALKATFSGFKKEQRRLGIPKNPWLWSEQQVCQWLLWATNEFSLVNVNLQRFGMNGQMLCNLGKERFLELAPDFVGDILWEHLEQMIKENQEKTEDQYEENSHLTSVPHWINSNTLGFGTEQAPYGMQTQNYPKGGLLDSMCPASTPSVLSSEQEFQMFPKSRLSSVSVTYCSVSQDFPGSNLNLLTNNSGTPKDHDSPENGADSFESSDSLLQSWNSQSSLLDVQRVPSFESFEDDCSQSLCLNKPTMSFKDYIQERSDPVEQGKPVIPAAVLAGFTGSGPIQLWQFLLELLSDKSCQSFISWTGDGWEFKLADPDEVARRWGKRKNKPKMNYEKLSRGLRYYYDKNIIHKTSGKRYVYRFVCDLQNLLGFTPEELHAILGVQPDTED
Put shortly: as §1

Assay [15] deals with T10, SPDEF (Homo sapiens, UniProt O95238 1-335).
T10 sequence: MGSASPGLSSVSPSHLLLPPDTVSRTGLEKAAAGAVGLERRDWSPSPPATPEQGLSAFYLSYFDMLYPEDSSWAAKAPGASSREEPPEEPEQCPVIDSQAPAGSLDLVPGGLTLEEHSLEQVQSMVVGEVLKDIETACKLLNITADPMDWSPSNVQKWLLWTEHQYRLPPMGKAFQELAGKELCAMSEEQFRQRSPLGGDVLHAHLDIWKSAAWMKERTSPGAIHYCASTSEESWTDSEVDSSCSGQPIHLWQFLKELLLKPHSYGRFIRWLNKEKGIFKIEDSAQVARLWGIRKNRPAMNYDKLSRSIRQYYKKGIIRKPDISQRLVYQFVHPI
In a few lines:
as §1

The target of assay [16] is T11, ETV7 (Homo sapiens, UniProt Q9Y603 1-341).
T11 sequence: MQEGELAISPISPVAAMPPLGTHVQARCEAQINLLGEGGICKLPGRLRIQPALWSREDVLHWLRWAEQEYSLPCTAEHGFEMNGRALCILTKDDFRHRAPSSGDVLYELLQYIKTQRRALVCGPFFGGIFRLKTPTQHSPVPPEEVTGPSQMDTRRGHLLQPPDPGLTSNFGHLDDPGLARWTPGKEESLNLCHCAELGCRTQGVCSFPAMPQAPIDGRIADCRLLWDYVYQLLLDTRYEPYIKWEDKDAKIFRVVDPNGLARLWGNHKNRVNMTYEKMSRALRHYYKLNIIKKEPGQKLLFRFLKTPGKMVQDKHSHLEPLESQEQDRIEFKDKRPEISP
In a few lines: as §1

The target in assay [17] is T12, ETV3 (Homo sapiens, UniProt P41162-2 1-143).
T12 sequence: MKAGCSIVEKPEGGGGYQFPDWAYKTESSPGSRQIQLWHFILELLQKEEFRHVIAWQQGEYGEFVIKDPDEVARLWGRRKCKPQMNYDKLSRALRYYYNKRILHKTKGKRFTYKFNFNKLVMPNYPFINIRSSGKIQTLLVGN
In a few lines: as §1

Assay [18] addresses ETV6 (Homo sapiens, UniProt P41212 1-452). In a few lines: as §1

Chain of SPIB (Q01892 whole entry): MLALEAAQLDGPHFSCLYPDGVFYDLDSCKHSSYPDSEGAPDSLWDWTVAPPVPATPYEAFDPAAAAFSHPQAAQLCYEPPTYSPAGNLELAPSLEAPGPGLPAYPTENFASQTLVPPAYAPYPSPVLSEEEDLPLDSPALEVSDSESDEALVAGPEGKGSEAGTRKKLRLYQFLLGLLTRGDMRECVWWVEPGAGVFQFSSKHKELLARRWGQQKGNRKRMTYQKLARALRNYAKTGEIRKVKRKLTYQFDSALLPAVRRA
Chain of ELF1 (P32519 whole entry): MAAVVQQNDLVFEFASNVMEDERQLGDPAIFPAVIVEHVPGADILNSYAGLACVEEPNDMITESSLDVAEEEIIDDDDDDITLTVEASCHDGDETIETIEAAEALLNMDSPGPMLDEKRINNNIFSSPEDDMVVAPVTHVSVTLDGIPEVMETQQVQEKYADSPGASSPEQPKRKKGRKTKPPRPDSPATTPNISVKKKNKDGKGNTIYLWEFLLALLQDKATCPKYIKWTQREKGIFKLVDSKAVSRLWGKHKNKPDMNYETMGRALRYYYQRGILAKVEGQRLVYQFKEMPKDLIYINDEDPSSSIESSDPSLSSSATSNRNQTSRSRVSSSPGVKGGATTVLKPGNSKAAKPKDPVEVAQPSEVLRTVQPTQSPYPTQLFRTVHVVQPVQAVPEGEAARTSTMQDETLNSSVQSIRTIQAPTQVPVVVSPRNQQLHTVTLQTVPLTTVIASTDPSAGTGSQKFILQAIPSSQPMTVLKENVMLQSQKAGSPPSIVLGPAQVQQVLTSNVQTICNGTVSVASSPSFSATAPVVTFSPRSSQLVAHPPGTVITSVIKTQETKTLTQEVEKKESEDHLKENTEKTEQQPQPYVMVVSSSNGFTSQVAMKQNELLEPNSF
Chain of ETV6 (P41212 whole entry): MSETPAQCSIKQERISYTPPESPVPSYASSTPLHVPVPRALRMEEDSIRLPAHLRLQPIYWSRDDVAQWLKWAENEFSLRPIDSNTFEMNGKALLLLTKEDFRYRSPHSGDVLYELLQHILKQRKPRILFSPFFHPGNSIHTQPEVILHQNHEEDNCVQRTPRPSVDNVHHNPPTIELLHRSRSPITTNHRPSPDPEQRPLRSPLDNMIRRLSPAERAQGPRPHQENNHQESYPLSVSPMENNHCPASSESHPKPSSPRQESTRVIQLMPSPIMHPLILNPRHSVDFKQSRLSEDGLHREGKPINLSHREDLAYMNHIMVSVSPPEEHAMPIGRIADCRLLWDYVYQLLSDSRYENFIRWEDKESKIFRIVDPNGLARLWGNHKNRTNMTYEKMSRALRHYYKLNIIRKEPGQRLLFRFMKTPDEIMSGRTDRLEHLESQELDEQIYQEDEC
Chain of ETV5 (P41161 whole entry): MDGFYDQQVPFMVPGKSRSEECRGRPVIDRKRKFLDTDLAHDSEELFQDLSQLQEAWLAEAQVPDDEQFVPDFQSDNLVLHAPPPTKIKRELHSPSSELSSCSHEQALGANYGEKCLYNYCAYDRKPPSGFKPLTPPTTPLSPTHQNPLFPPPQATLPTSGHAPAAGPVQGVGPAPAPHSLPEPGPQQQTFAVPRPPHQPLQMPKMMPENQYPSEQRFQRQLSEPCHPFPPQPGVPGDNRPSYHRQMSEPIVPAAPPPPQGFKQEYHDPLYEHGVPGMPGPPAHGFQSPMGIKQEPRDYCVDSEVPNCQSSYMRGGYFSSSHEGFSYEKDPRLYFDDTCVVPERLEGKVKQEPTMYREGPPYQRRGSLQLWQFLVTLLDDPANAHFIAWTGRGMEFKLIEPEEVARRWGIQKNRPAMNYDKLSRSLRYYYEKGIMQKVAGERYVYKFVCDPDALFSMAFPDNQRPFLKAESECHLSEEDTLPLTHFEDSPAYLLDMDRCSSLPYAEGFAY
Chain of ETV1 (P50549 whole entry): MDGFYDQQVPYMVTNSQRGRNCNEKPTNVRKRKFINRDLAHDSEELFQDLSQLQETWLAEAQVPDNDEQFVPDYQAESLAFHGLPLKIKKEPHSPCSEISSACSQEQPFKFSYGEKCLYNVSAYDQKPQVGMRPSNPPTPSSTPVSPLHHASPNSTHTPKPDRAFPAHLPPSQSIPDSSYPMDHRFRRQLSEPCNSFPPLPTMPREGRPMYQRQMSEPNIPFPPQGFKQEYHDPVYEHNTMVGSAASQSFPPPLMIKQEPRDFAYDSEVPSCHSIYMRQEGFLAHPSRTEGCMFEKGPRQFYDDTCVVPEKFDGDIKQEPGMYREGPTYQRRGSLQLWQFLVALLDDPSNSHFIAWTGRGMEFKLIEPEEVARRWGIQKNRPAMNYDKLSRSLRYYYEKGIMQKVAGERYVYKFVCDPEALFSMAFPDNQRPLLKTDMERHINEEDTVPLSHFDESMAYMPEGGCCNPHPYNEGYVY

As for GGCTAT, the binding signal is 1.06 fold enrichment (6-mer frequency, TF over GST control) in assay [1]; 1.07 fold enrichment (6-mer frequency, TF over GST control) in assay [2]; 1.02 fold enrichment (6-mer frequency, TF over GST control) in assay [3]; 1.12 fold enrichment (6-mer frequency, TF over GST control) in assay [4]; 1.03 fold enrichment (6-mer frequency, TF over GST control) in assay [5]; 1.02 fold enrichment (6-mer frequency, TF over GST control) in assay [6]. Besides, the binding signal was 1 fold enrichment (6-mer frequency, TF over GST control) in assay [7]; 1.03 fold enrichment (6-mer frequency, TF over GST control) in assay [8]; 1.15 fold enrichment (6-mer frequency, TF over GST control) in assay [9]; 1.01 fold enrichment (6-mer frequency, TF over GST control) in [10]; 1.07 fold enrichment (6-mer frequency, TF over GST control) in [11]; 1.06 fold enrichment (6-mer frequency, TF over GST control) in assay [12]. The binding signal was 1.07 fold enrichment (6-mer frequency, TF over GST control) in [13]; 1.02 fold enrichment (6-mer frequency, TF over GST control) in assay [14]; 1.05 fold enrichment (6-mer frequency, TF over GST control) in assay [15]; 1.12 fold enrichment (6-mer frequency, TF over GST control) in assay [16]; 1.06 fold enrichment (6-mer frequency, TF over GST control) in assay [17]; 1.03 fold enrichment (6-mer frequency, TF over GST control) in assay [18].
